Laboratory results: PubChem BioAssay (Tox21)
Records with an inconclusive call do not appear. Unmarked numbers belong to inactive results. Calls follow the shape of the dose curve; as a rule, active = well fitted activation curve with a large enough effect in the repeat runs; inconclusive = weak or mixed curves; inactive = flat fitted curve, though single readings scatter.

Assay: A CellTox Green Cytotoxicity Assay to monitor cytotoxicity in HepG2 cells - 24 hour (AID 1224878); also: nearly all actives have a fitted effect of over 45% in size
Details: CellTox Green fluorescence; series mostly up to 76.8 µM; cytotoxicity: at the top concentration
From the text: National Center for Advancing Translational Sciences [NCATS]
NIH Chemical Genomics Center [NCGC]
U.S. Environmental Protection Agency [EPA]
National Institutes of Environmental Health Sciences [NIEHS]
National Toxicology Program [NTP]
Cell-based models are critical for drug discovery. Determining the natural cytotoxic effects resulting from test compounds is an essential research activity. A CellTox Green Cytotoxicity Assay to monitor cytotoxicity in real time of continues cell culture during 40 hours of the compound treatment was used to screen Tox21 10K library compounds in HepG2 cells. CellTox Green Cytotoxicity Assay is a nonlytic, homogeneous, biofluorescent method to measure cytotoxicity in cell culture after experimental manipulation. The assay system uses a proprietary asymmetric cyanine dye that is excluded from viable cells but preferentially stains the dead cell's DNA. […] Viable cells produce no appreciable increases in fluorescence. Therefore, the fluorescence signal produced by the binding interaction with dead cell DNA is proportional to cytotoxicity.
The mixture of HepG2 cell suspension and reagents were dispensed at 600cells/6 ul/well in 1536-well tissue culture treated black solid bottom plates using a Multidrop dispenser. After the assay plates were incubated at a 37 C/5% CO2 incubator for 5 hours, 23 nL of compounds dissolved in DMSO, positive and negative controls was transferred to the assay plate by a pintool work station. The plates were incubated at 37 C for 40 hours. The fluorescence intensity were measured at 0h, 8h, 16h, 24h, 32h and 40h time points using ViewLux plate reader during compound treatment.
% is scaled to controls: 0 for no effect and ±100 for the full control effect.

Going from `COc1cc(C=O)ccc1OC(=O)C(C)C` to `CC(C)COC(=O)COc1ccc(Cl)cc1Cl`, the “cytotoxicity” value rises from -5.59% to 16.5%.

First: C1=C\CC/C=C\CC/1
Second: O=S1(=O)CCCC1
The “cytotoxicity” value of the first is higher: 7.08% for the first, -1.47% for the second.

First: CCN(CCO)c1cccc(C)c1
Second: CCOC(=O)CCc1ccccc1
The “cytotoxicity” value of the first is lower: -13.4% for the first, 5.58% for the second.

Going from `CO[Si](CCCCl)(OC)OC` to `CCCCC(=O)N(C)C`, the “cytotoxicity” value rises from 0.235% to 1.04%.

First: CCCOC(=O)CCCCC(=O)OCCC
Second: CCCCOC(=O)C(=O)OCCCC
The “cytotoxicity” value of the first is lower: -2.23% for the first, 2.3% for the second.

Compared with `CC(=O)OC(C(=O)c1ccccc1)c1ccccc1` (stereo not given), `Cc1ccccc1OCC1CO1` (stereo not given) is higher in “cytotoxicity” value: 1.22% for the first, 8.45% for the second.

First: CCOC(=O)CC#N
Second: CCCCCCCCOC(C)=O
The “cytotoxicity” value of the first is higher: -0.249% for the first, -4.2% for the second.

Going from `COc1ccc(N=Nc2cc(C)c(N=Nc3ccc(S(=O)(=O)O)cc3)cc2OC)cc1` to `COc1cccc2sc(N)nc12`, the “cytotoxicity” value rises from -21.2% to -3.69%.

Compared with `CCCCCCCCCCC`, `CCCCCCCCCCCCC` is higher in “cytotoxicity” value: -7.83% for the first, -4.38% for the second.

Compared with `c1ccc(CNc2ncnc3nc[nH]c23)cc1`, `Nc1ccnc(=O)[nH]1` is higher in “cytotoxicity” value: -7.17% for the first, -2.33% for the second.

First: CCC(C)(C)C1CCC(=O)CC1
Second: CCC(C)(CCC(C)C)C(=O)[O-].CCC(C)(CCC(C)C)C(=O)[O-].[Zn+2] (stereo not given)
The “cytotoxicity” value of the first is lower: 1.26% for the first, 3.1% for the second.

First: C=CCOC(=O)c1ccc(C(=O)OCC=C)c(C(=O)OCC=C)c1
Second: CCOC(=O)CC(CC(=O)OCC)(OC(C)=O)C(=O)OCC
The “cytotoxicity” value of the first is lower: 2.76% for the first, 3.17% for the second.

Going from `CCC(C)N` (stereo not given) to `C/C=C(\C)C(=O)OCC/C=C\CC`, the “cytotoxicity” value rises from -12.6% to -5.8%.

First: C=CCOc1cc(Cl)ccc1C(=O)NCCN(CC)CC
Second: COc1ccc(/C=N/NC(=O)c2ccncc2)cc1OC
The “cytotoxicity” value of the first is higher: 3.74% [at 35.3 µM] for the first, -13.6% [at 35.3 µM] for the second.

First: NS(=O)(=O)c1cc2c(cc1Cl)NC(C(Cl)Cl)NS2(=O)=O (stereo not given)
Second: CCCCCC1Nc2cc(C(F)(F)F)c(S(N)(=O)=O)cc2S(=O)(=O)N1 (stereo not given)
The “cytotoxicity” value of the first is higher: 0.847% [at 35.3 µM] for the first, 0.395% [at 35.3 µM] for the second.

First: Nc1ccc(C(=O)OCC(O)CO)cc1 (stereo not given)
Second: O=P(O)(O)OCC(O)CO (stereo not given)
The “cytotoxicity” value of the first is higher: -5.01% [at 35.3 µM] for the first, -12% [at 35.3 µM] for the second.

Compared with `O=C1CC[C@H](C(=O)N2CCCCC2)N1`, `CCOC(=O)C(=O)c1csc(NC=O)n1` is lower in “cytotoxicity” value: 5.83% [at 35.3 µM] for the first, -19% [at 35.3 µM] for the second.

Going from `Cc1cc(O)c2c(c1)C(=O)c1cccc(O)c1C2=O` to `O=C(Oc1ccccc1C(=O)O)c1ccccc1O`, the “cytotoxicity” value falls from 1.22% [at 35.3 µM] to -1.73% [at 35.3 µM].

Compared with `O=C(O)c1ccccc1C(=O)Nc1ccc(S(=O)(=O)Nc2nccs2)cc1`, `CC(=O)OC[C@H]1O[C@@H](OC(C)=O)[C@H](OC(C)=O)[C@@H]1OC(C)=O` is lower in “cytotoxicity” value: 1.8% [at 35.3 µM] for the first, -5.11% [at 35.3 µM] for the second.

For `NCCc1ccn[nH]1`, the “cytotoxicity” value was -5.85% [at 35.3 µM].

In the case of `O=CO`, the cytotoxicity is reported as -17.2% [at 6.97 µM].
